± gives the standard deviation of the averaged measurements. The full ranking holds about 25,000 sequences; the median of “ln(normalized median fluorescence intensity)” is about 10, and the highest 2% start at about 12. This excerpt belongs to a sample that is enriched for the highest values.

This test relates to PfAP2-G AP2 domain (GST-tagged). The experiment in a line: gcPBM binding intensity (ln(normalized median fluorescence intensity)); higher = stronger DNA binding. In short, it runs like this:
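An Agilent 4 × 180k array carrying primer-extended double-stranded 36-bp intergenic genomic probes and negative controls received GST-tagged P. falciparum DNA-binding domains expressed in E. coli, about 25 μg on average, for 1 h. The binding buffer contained 1× PBS, 1% milk, 0.2 mg/ml BSA, 0.5% salmon testes DNA and 0.03% Triton X-100. Binding intensity is the top Masliner-normalised natural-log median intensity across replicate spots of either probe orientation, read after Alexa488 anti-GST antibody staining and a 488 nm scan.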
In the case of “AATGAAATAAAATAAAGTACATATATGTAAAAGTAG [XGTACX_site5650]”, the “gcPBM binding intensity (ln)” value worked out at 11.4 ± 0.79. The result for “AAAATAAACCCAGACACACTCATTAAAAAATATCAT [CACACA_site5903]” reads 9.95 ± 0.099. The result for “TTATATTTTTTAATTACACACAATTTTTATAAATAT [CACACA_site4148]” reads 9.985 ± 0.021; that for “AAAAAAAAGAAAAACACACACATATATATATATAAT [CACACA_site4707]”, 9.72 ± 0.042.

“GATATTTTTTTCGAAAGTACAAAAAAAAATATTTCC [XGTACX_site4389]”: the “gcPBM binding intensity (ln)” value turned out to be 11 ± 0.72. The result for “TAAGTATAAAAAAATAGTACAATTATGAAATATCGT [XGTACX_site2529]” reads 11.2 ± 0.71.

For the sequence “TTCCCTTTTGTAAAATGTACATATATATTTAAACAA [XGTACX_site3263]”, the “gcPBM binding intensity (ln)” value amounted to 11.2 ± 0.54. The result for “AAAAAAAATGAAAGGTGTACACATACAAACATAGAA [XGTACX_site3517]” reads 11.7 ± 0.88; that for “ATCTTTCGAACATGTACACACAGAAAAAAAAAAAAA [CACACA_site5393]”, 11.3 ± 1; that for “AGTAAATATATTATATGTACGTATCATAAAATATAT [XGTACX_site1567]”, 11.6 ± 0.86. The result for “TAAACATATAAAAAGGGTACACATTAAACATAGTAT [XGTACX_site7096]” reads 11.3 ± 0.79.

Consider “TGGAATAATACGCGTACACACATATATATATTAATA [CACACA_site131]”, for which the “gcPBM binding intensity (ln)” value came out at 11.8 ± 0.97.

For “TTTTTTTTTTTTTTTTTTTTTTTGCTCAGTGTGGTA [CACACA_negctrl_site29]”, the “gcPBM binding intensity (ln)” value is 9.95 ± 0.56. The result for “AATATATATAATAATTGTACAATACGTATGTTATAT [XGTACX_site8745]” reads 11 ± 0.54.

For “AAAAAAAAAACATACACACACACAAATATTTATATA [CACACA_site437]”, the “gcPBM binding intensity (ln)” value turned out to be 9.85 ± 0.11. The result for “AGTAATAAATTTTATACATGCATAAAAAAAAAAAAA [TGCATGCA_site661]” reads 9.72 ± 0.27; that for “TATATTTACATTGTAACACACATGAAATATATATAT [CACACA_site61]”, 9.93 ± 0.2. The result for “ATAATACAATTTATAACACACACACTATAATACATA [CACACA_site8338]” reads 10.025 ± 0.007; that for “ATATATATTTATAGGTGTACAAAATACTATTTTAGG [XGTACX_site8499]”, 11.3 ± 0.82. Consider “GATCATTTAAAATAAGTAATATTTTTTTTACTTTTG [TGCATGCA_negctrl_site602]”, for which the “gcPBM binding intensity (ln)” value was 9.62 ± 0.26.

Turning to “TATATGCACTTAATATGTACACAAAAAAAAAAAAAA [XGTACX_site6199]”, the “gcPBM binding intensity (ln)” value was 11.5 ± 1.2. On to “ATTATGATTTTATAGAACTGAACATTTACATTAAAT [GTGCAC_negctrl_site192]”, for which the “gcPBM binding intensity (ln)” value turned out to be 9.855 ± 0.064. Take “AAATTATTATATATATGTACGTATAATGTATTTTGT [XGTACX_site2903]”: the “gcPBM binding intensity (ln)” value turned out to be 11.5 ± 1.1.

For “TATACGCATATTTTTACACACATATTTTTTCATATA [CACACA_site2546]”, the “gcPBM binding intensity (ln)” value turned out to be 10.02 ± 0.049. The result for “ATACTATAATAATACACACTCATTAGATATATAAAG [CACACA_site7787]” reads 9.99 ± 0.12; that for “TGTGTTAATATATGAAGTACACAATACACACTAATT [XGTACX_site5469]”, 11.4 ± 0.73; that for “AACAATGTTGTACATACACACACACTAATAAAAAAT [CACACA_site8758]”, 11.4 ± 0.95. The result for “TATTTATATAGGTATACACACATACAAATATGTAAA [CACACA_site7705]” reads 10 ± 0.28; that for “GCAGGCTAAAAAATTACACACGAAAAAAATGAATTT [CACACA_site3417]”, 9.86; that for “TACATTTATAATAATACACACATAAATTTACATTTT [CACACA_site3463]”, 10.1 ± 0.16. The result for “ATTGTTTATATTGATTGTACTCATTTTTTTTTTATT [XGTACX_site1946]” reads 11.5 ± 0.99. As for “AAAAAAATAACAAAGTGTACTTTTATATTTTACATA [XGTACX_site8954]”, the “gcPBM binding intensity (ln)” value is 11.3 ± 0.93. The result for “TTTAAAAATTAATTCTGTACACATTTTTATTTTATT [XGTACX_site8]” reads 11.5 ± 0.8. On to “ACATAAATAATAAAAACACACATATGTACAGATATA [CACACA_site5112]”, for which the “gcPBM binding intensity (ln)” value was determined as 11.1 ± 0.59. Regarding “ATACACATAACATATATATATATATATATATATATC [CACACA_negctrl_site278]”, the “gcPBM binding intensity (ln)” value was 9.73 ± 0.057. The result for “TGAAAATAGTTAATTTGTACACAAAAATTAAGAAAA [XGTACX_site5794]” reads 11.2 ± 0.8.

Take “TTAGTATATTTTTCCTGTACGTACTCAGATACAAAT [XGTACX_site7397]”: the “gcPBM binding intensity (ln)” value was found to be 11.7 ± 0.91. The result for “GTATTCATGCTAAAGGTGCAATAATTTTTATAATAA [GTGCAC_site9603]” reads 10.2 ± 0.21.

Regarding “TAATATGAAAAGTGTACACACGCACAGACAAAAAAA [CACACA_site5594]”, the “gcPBM binding intensity (ln)” value was 11.6 ± 0.95. The result for “TGGTGATATACGAAATGTACGCAAATCACAAAATAA [XGTACX_site8836]” reads 11.5 ± 0.98; that for “TTATTATAAAAATGTAGTACAATACTTTTTTTTTTT [XGTACX_site732]”, 11.7 ± 0.84. For “AACAGATAAAAGGGTACACACATATATACAAGTACA [CACACA_site7959]”, the “gcPBM binding intensity (ln)” value was 11.7 ± 0.83.

Regarding “AATGAAGACTTTTTTACACACTTCATATCTTATAGA [CACACA_site7046]”, the “gcPBM binding intensity (ln)” value worked out at 9.99 ± 0.028.

As to “AATGTATAATTATAATGTACAAATAATATATAATAT [XGTACX_site5407]”, the “gcPBM binding intensity (ln)” value is 10.9 ± 0.4.

Take “ACTTCATTTTATAAGTGTACATAATTTGTTTATATA [XGTACX_site5453]”: the “gcPBM binding intensity (ln)” value came to 11.5 ± 0.85.

The values are drawn from the supplement of paper PMC11417369.
